# Source: PubChem BioAssay (NCI)
# Compounds without any hit were thinned out: in the full panel of roughly 83,000, 20% have a hit.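 Plates (96-well) were seeded with cells, treated with compound at one concentration, and incubated for 48 hours before percent growth was determined.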 Unmarked numbers belong to inactive results. Active and inactive are the calls of the source. Rule for the calls: active = growth percent below 10; inactive = the rest.
# How the values were obtained:
# Assay in all cases: NCI-60 one-dose screen, 48 h (100 = growth as untreated, 0 = no growth, -100 = all killed)
# Conditions in all cases: 10 µM unless noted
# DU-145 prostate = tested on: DU-145 prostate
# K-562 leukemia = tested on: K-562 leukemia
# MALME-3M melanoma = tested on: MALME-3M melanoma
# MDA-MB-231 breast = tested on: MDA-MB-231 breast
# RXF 393 renal = tested on: RXF 393 renal
# SF-268 CNS = tested on: SF-268 CNS
# SF-295 CNS = tested on: SF-295 CNS
# SF-539 CNS = tested on: SF-539 CNS
# UACC-257 melanoma = tested on: UACC-257 melanoma
# M14 melanoma = tested on: M14 melanoma
# HCT-15 colon = tested on: HCT-15 colon
# HT29 colon = tested on: HT29 colon
# SNB-75 CNS = tested on: SNB-75 CNS
# SNB-19 CNS = tested on: SNB-19 CNS
# U251 CNS = tested on: U251 CNS
# PC-3 prostate = tested on: PC-3 prostate
# SK-MEL-5 melanoma = tested on: SK-MEL-5 melanoma
# UACC-62 melanoma = tested on: UACC-62 melanoma
# LOX IMVI melanoma = tested on: LOX IMVI melanoma
# SK-MEL-28 melanoma = tested on: SK-MEL-28 melanoma
Compound,growth (DU-145 prostate) [%],growth (K-562 leukemia),growth (MALME-3M melanoma),growth (MDA-MB-231 breast),growth (RXF 393 renal),growth (SF-268 CNS),growth (SF-295 CNS),growth (SF-539 CNS),growth (UACC-257 melanoma),growth (M14 melanoma),growth (HCT-15 colon),growth (HT29 colon),growth (SNB-75 CNS),growth (SNB-19 CNS) [%],growth (U251 CNS),growth (PC-3 prostate),growth (SK-MEL-5 melanoma),growth (UACC-62 melanoma),growth (LOX IMVI melanoma),growth (SK-MEL-28 melanoma)
N#Cc1c(N)nc(NCCO)nc1-c1ccc(F)cc1,113,91.4%,108%,104%,93.5%,103%,99.1%,98.6%,90.6%,105%,99.9%,95.9%,79.2%,104,90.2%,92.9%,95%,95%,90.8%,112%
O=C(/C=C/c1c(Cl)nc2sccn12)c1ccc(F)c(F)c1,96.1,48.1%,113%,81.8%,69.7%,81.4%,91.9%,96.5%,73.9%,87.2%,90.4%,87%,60.4%,87.9,90.7%,78.8%,66.4%,68.7%,92%,96%
COc1ccc(N=Nc2ccc(O)c(=O)cc2)cc1,19.3,2.95% (active),9.91% (active),17.5%,29.7%,22.3%,10.2%,-5.77% (active),7.51% (active),13%,16.4%,33.1%,8.47% (active),15.1,12.8%,36.6%,-23.3% (active),-54% (active),-38.8% (active),5.78% (active)
COc1ccc(-c2nc(SCCC(C)C)nc(N/N=C\c3cccc([N+](=O)[O-])c3)c2C#N)cc1,34.1,56.8%,50%,23.4%,28%,25.1%,32.1%,27.5%,81%,61.3%,38.7%,30.3%,-14% (active),45.1,8.23% (active),40.5%,71.1%,67.5%,18.8%,67.5%
CC(C)=C[C@@H]1c2c(c3ccccc3n(C)c2=O)O[C@H]2c3c(c4ccccc4n(C)c3=O)OC(C)(C)[C@@H]12,106,56.1%,99.4%,85.8%,88.9%,86.1%,65.5%,81.2%,82.2%,98.9%,65.4%,77.9%,60.6%,99.2,84.5%,6.54% (active),61.5%,65.6%,67%,104%
O=C(Cc1ccc(F)c(F)c1)Nc1cc(C2(C(F)(F)F)CC2)nn1Cc1ccccc1,20.5,13.3%,-37.7% (active),-70.7% (active),-26.9% (active),9.11% (active),-1.31% (active),16.3%,-14.6% (active),20.2%,6.24% (active),17.6%,-14.9% (active),13.3,4.6% (active),-6.07% (active),-80.8% (active),-10.3% (active),5.44% (active),18.6%
CCN(CC)CCN1CC(O)=C(c2nc(-c3ccc(Cl)cc3)cs2)C1=N,66.4,1.62% (active),-44.3% (active),12.6%,25%,4.19% (active),24%,-69.8% (active),-38.4% (active),-57.1% (active),-13.4% (active),-18.1% (active),46.7%,66.3,-48.2% (active),76%,-1.71% (active),-81.4% (active),-61.4% (active),-66.7% (active)
